Test results taken from PubChem BioAssay AID1159580 (chemical genetic matrix, 2015).
Screen size: about 5,500 compounds; about 2,000 (36%) were called active. Not shown: some 18% with an inconclusive outcome. No stated cut-off is given here; in the data, active means normalized growth mostly below about 0.91 (no sharp cut-off); inconclusive means no clear call, values can overlap the other calls; inactive means mostly above about 0.92. The list shows a part of the results.

Assay: chemical genetic growth profiling, strain panel (AID 1159580);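 further: tested at 20 µM; growth read once vehicle control cultures reached saturation at 30 °C; 1 = growth at the plate median or of vehicle wells; lower values mean less growth of the strain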
Settings: growth OD

Measured: normalized growth

COc1ccc2c(c1)[C@@]1(C)CCC(=O)C[C@H]1CC2
inactive: S. cerevisiae deletion strains, locus YAL013W, strain DEP1, hits give low values 0.984 | S. cerevisiae deletion strains, locus YAL021C, strain ccr4, hits give low values 0.989 | S. cerevisiae deletion strains, locus YAL026C, strain drs2, hits give low values 0.982 | S. cerevisiae deletion strains, locus YAL030W, strain snc1, hits give low values 0.959 | S. cerevisiae deletion strains, locus YBL061C, strain skt5, hits give low values 0.989 | S. cerevisiae deletion strains, locus YBR009C, strain hhf1, hits give low values 0.98 | S. cerevisiae deletion strains, locus YBR021W, strain FUR4, hits give low values 0.969 | S. cerevisiae deletion strains, locus YBR023C, strain chs3, hits give low values 0.98 | S. cerevisiae deletion strains, locus YBR171W, strain sec66, hits give low values 0.93 | S. cerevisiae deletion strains, locus YBR229C, strain ROT2, hits give low values 0.994 | S. cerevisiae deletion strains, locus YBR231C, strain swc5, hits give low values 0.986 | S. cerevisiae deletion strains, locus YBR279W, strain paf1, hits give low values 0.98 | S. cerevisiae deletion strains, locus YCL011C, strain gbp2, hits give low values 0.961 | S. cerevisiae deletion strains, locus YCL016C, strain dcc1, hits give low values 0.976 | S. cerevisiae deletion strains, locus YCL029C, strain bik1, hits give low values 0.985 | S. cerevisiae deletion strains, locus YCL061C, strain MRC1, hits give low values 0.949 | S. cerevisiae deletion strains, locus YCL069W, strain vba3, hits give low values 0.963 | S. cerevisiae deletion strains, locus YCR088W, strain abp1, hits give low values 0.978 | S. cerevisiae deletion strains, locus YDL005C, strain med2, hits give low values 0.954 | S. cerevisiae deletion strains, locus YDL035C, strain GPR1, hits give low values 1.01 | S. cerevisiae deletion strains, locus YDL040C, strain nat1, hits give low values 0.969 | S. cerevisiae deletion strains, locus YDL074C, strain BRE1, hits give low values 1.01 | S. cerevisiae deletion strains, locus YDL101C, strain DUN1, hits give low values 1 | S. cerevisiae deletion strains, locus YDL134C, strain PPH21, hits give low values 0.995 | S. cerevisiae deletion strains, locus YDL185W, strain tfp1, hits give low values 0.977 | S. cerevisiae deletion strains, locus YDL192W, strain arf1, hits give low values 0.98 | S. cerevisiae deletion strains, locus YDR001C, strain nth1, hits give low values 0.973 | S. cerevisiae deletion strains, locus YDR069C, strain doa4, hits give low values 0.963 | S. cerevisiae deletion strains, locus YDR101C, strain arx1, hits give low values 0.985 | S. cerevisiae deletion strains, locus YDR137W, strain rgp1, hits give low values 0.902 | S. cerevisiae deletion strains, locus YDR159W, strain sac3, hits give low values 0.937 | S. cerevisiae deletion strains, locus YDR162C, strain NBP2, hits give low values 1.01 | S. cerevisiae deletion strains, locus YDR195W, strain ref2 1.01 | S. cerevisiae deletion strains, locus YDR297W, strain sur2, hits give low values 0.98 | S. cerevisiae deletion strains, locus YDR318W, strain mcm21, hits give low values 0.975 | S. cerevisiae deletion strains, locus YDR334W, strain swr1, hits give low values 0.94 | S. cerevisiae deletion strains, locus YDR335W, strain msn5, hits give low values 0.967 | S. cerevisiae deletion strains, locus YDR388W, hits give low values 0.978 | S. cerevisiae deletion strains, locus YDR392W, strain spt3, hits give low values 0.938 | S. cerevisiae deletion strains, locus YDR502C, strain sam2, hits give low values 0.951 | S. cerevisiae deletion strains, locus YEL003W, strain gim4, hits give low values 0.942 | S. cerevisiae deletion strains, locus YEL037C, strain rad23, hits give low values 0.97 | S. cerevisiae deletion strains, locus YEL061C, strain CIN8 (second series), hits give low values 0.97 | S. cerevisiae deletion strains, locus YER015W, strain faa2, hits give low values 0.973 | S. cerevisiae deletion strains, locus YER016W, strain bim1, hits give low values 0.965 | S. cerevisiae deletion strains, locus YER110C, hits give low values 0.958 | S. cerevisiae deletion strains, locus YER111C, strain swi4, hits give low values 0.942 | S. cerevisiae deletion strains, locus YER155C, strain BEM2 (second series), hits give low values 0.899 | S. cerevisiae deletion strains, locus YER155C, strain BEM2, hits give low values 0.989 | S. cerevisiae deletion strains, locus YER167W, strain BCK2, hits give low values 0.996 | S. cerevisiae deletion strains, locus YFR010W, strain ubp6, hits give low values 0.992 | S. cerevisiae deletion strains, locus YGL078C, strain dbp3, hits give low values 0.983 | S. cerevisiae deletion strains, locus YGL086W, strain mad1, hits give low values 0.964 | S. cerevisiae deletion strains, locus YGL173C, strain kem1, hits give low values 0.949 | S. cerevisiae deletion strains, locus YGL227W, strain vid30, hits give low values 0.96 | S. cerevisiae deletion strains, locus YGL240W, strain doc1, hits give low values 0.923 | S. cerevisiae deletion strains, locus YGL248W, strain PDE1, hits give low values 0.998 | S. cerevisiae deletion strains, locus YGL253W, strain hxk2, hits give low values 0.932 | S. cerevisiae deletion strains, locus YGR135W, strain pre9, hits give low values 0.947 | S. cerevisiae deletion strains, locus YGR252W, strain gcn5, hits give low values 0.933 | S. cerevisiae deletion strains, locus YHR013C, strain ard1, hits give low values 0.966 | S. cerevisiae deletion strains, locus YHR027C, strain rpn1, hits give low values 0.965 | S. cerevisiae deletion strains, locus YHR079C, strain IRE1 (second series), hits give low values 0.977 | S. cerevisiae deletion strains, locus YHR094C, strain hxt1, hits give low values 0.968 | S. cerevisiae deletion strains, locus YHR129C, strain ARP1, hits give low values 0.992 | S. cerevisiae deletion strains, locus YHR142W, strain chs7, hits give low values 0.954 | S. cerevisiae deletion strains, locus YHR200W, strain rpn10, hits give low values 0.971 | S. cerevisiae deletion strains, locus YIL066C, strain RNR3, hits give low values 1.01 | S. cerevisiae deletion strains, locus YIL073C, strain SPO22, hits give low values 0.964 | S. cerevisiae deletion strains, locus YIL125W, strain kgd1, hits give low values 0.994 | S. cerevisiae deletion strains, locus YIR030C, strain dcg1, hits give low values 0.974 | S. cerevisiae deletion strains, locus YJL092W, strain hpr5, hits give low values 0.948 | S. cerevisiae deletion strains, locus YJL095W, strain BCK1 (second series), hits give low values 0.959 | S. cerevisiae deletion strains, locus YJL095W, strain BCK1, hits give low values 0.958 | S. cerevisiae deletion strains, locus YJL115W, strain asf1, hits give low values 0.936 | S. cerevisiae deletion strains, locus YJL129C, strain trk1, hits give low values 0.973 | S. cerevisiae deletion strains, locus YJL134W, strain LCB3, hits give low values 0.995 | S. cerevisiae deletion strains, locus YJL154C, strain vps35, hits give low values 0.958 | S. cerevisiae deletion strains, locus YJL164C, strain tpk1, hits give low values 0.972 | S. cerevisiae deletion strains, locus YJL166W, strain qcr8, hits give low values 0.96 | S. cerevisiae deletion strains, locus YJL168C, strain set2, hits give low values 0.951 | S. cerevisiae deletion strains, locus YJL187C, strain SWE1 (second series), hits give low values 0.998 | S. cerevisiae deletion strains, locus YKL009W, strain mrt4, hits give low values 0.997 | S. cerevisiae deletion strains, locus YKL068W, hits give low values 0.993 | S. cerevisiae deletion strains, locus YKL085W, strain MDH1 (second series), hits give low values 0.986 | S. cerevisiae deletion strains, locus YKL085W, strain MDH1, hits give low values 0.986 | S. cerevisiae deletion strains, locus YKL160W, strain elf1, hits give low values 0.977 | S. cerevisiae deletion strains, locus YKL190W, strain CNB1, hits give low values 0.994 | S. cerevisiae deletion strains, locus YKR001C, strain vps1, hits give low values 0.953 | S. cerevisiae deletion strains, locus YKR026C, strain gcn3, hits give low values 0.976 | S. cerevisiae deletion strains, locus YKR091W, strain srl3, hits give low values 0.968 | S. cerevisiae deletion strains, locus YLL001W, strain dnm1, hits give low values 0.951 | S. cerevisiae deletion strains, locus YLL026W, hits give low values 0.964 | S. cerevisiae deletion strains, locus YLL041C, strain sdh2, hits give low values 0.98 | S. cerevisiae deletion strains, locus YLR027C, strain aat2, hits give low values 0.968 | S. cerevisiae deletion strains, locus YLR039C, strain RIC1, hits give low values 0.96 | S. cerevisiae deletion strains, locus YLR058C, strain SHM2, hits give low values 0.995 | S. cerevisiae deletion strains, locus YLR102C, strain apc9, hits give low values 0.985 | S. cerevisiae deletion strains, locus YLR221C, strain rsa3, hits give low values 0.969 | S. cerevisiae deletion strains, locus YLR258W, strain gsy2, hits give low values 0.967 | S. cerevisiae deletion strains, locus YLR262C, strain YPT6 (second series), hits give low values 0.969 | S. cerevisiae deletion strains, locus YLR262C, strain YPT6, hits give low values 0.973 | S. cerevisiae deletion strains, locus YLR268W, strain sec22, hits give low values 0.965 | S. cerevisiae deletion strains, locus YLR320W, strain mms22, hits give low values 0.966 | S. cerevisiae deletion strains, locus YLR342W, strain FKS1, hits give low values 0.969 | S. cerevisiae deletion strains, locus YLR357W, strain rsc2, hits give low values 0.947 | S. cerevisiae deletion strains, locus YLR370C, strain arc18, hits give low values 0.953 | S. cerevisiae deletion strains, locus YLR371W, strain rom2, hits give low values 0.98 | S. cerevisiae deletion strains, locus YLR384C, strain iki3, hits give low values 0.969 | S. cerevisiae deletion strains, locus YLR418C, strain cdc73, hits give low values 0.956 | S. cerevisiae deletion strains, locus YML016C, strain PPZ1, hits give low values 0.989 | S. cerevisiae deletion strains, locus YML032C, strain rad52, hits give low values 0.988 | S. cerevisiae deletion strains, locus YML120C, strain ndi1, hits give low values 0.953 | S. cerevisiae deletion strains, locus YML124C, strain tub3, hits give low values 0.976 | S. cerevisiae deletion strains, locus YMR058W, strain fet3, hits give low values 0.948 | S. cerevisiae deletion strains, locus YMR078C, strain ctf18, hits give low values 0.965 | S. cerevisiae deletion strains, locus YMR125W, strain sto1, hits give low values 0.97 | S. cerevisiae deletion strains, locus YMR129W, hits give low values 0.994 | S. cerevisiae deletion strains, locus YMR205C, strain PFK2, hits give low values 0.976 | S. cerevisiae deletion strains, locus YMR223W, strain ubp8, hits give low values 0.98 | S. cerevisiae deletion strains, locus YMR231W, strain pep5, hits give low values 0.968 | S. cerevisiae deletion strains, locus YMR307W, strain GAS1, hits give low values 1 | S. cerevisiae deletion strains, locus YNL067W, strain RPL9B, hits give low values 0.975 | S. cerevisiae deletion strains, locus YNL071W, strain lat1, hits give low values 0.955 | S. cerevisiae deletion strains, locus YNL153C, strain GIM3, hits give low values 0.995 | S. cerevisiae deletion strains, locus YNL233W, strain BNI4, hits give low values 0.959 | S. cerevisiae deletion strains, locus YNL248C, strain rpa49, hits give low values 1.03 | S. cerevisiae deletion strains, locus YNL250W, strain rad50, hits give low values 0.968 | S. cerevisiae deletion strains, locus YNL271C, strain bni1, hits give low values 0.97 | S. cerevisiae deletion strains, locus YNL298W, strain CLA4, hits give low values 0.976 | S. cerevisiae deletion strains, locus YNL307C, strain MCK1, hits give low values 0.963 | S. cerevisiae deletion strains, locus YNL322C, strain KRE1 (second series), hits give low values 0.964 | S. cerevisiae deletion strains, locus YNL322C, strain KRE1, hits give low values 0.989 | S. cerevisiae deletion strains, locus YNR049C, strain mso1, hits give low values 0.932 | S. cerevisiae deletion strains, locus YNR052C, strain pop2, hits give low values 0.971 | S. cerevisiae deletion strains, locus YOL012C, strain htz1 1.7 | S. cerevisiae deletion strains, locus YOL147C, strain pex11, hits give low values 0.967 | S. cerevisiae deletion strains, locus YOR001W, strain rrp6, hits give low values 0.97 | S. cerevisiae deletion strains, locus YOR061W, strain CKA2, hits give low values 1 | S. cerevisiae deletion strains, locus YOR069W, strain VPS5, hits give low values 0.989 | S. cerevisiae deletion strains, locus YOR070C, strain gyp1, hits give low values 0.97 | S. cerevisiae deletion strains, locus YOR080W, strain dia2, hits give low values 0.956 | S. cerevisiae deletion strains, locus YOR083W, strain WHI5, hits give low values 0.969 | S. cerevisiae deletion strains, locus YOR106W, strain vam3, hits give low values 1 | S. cerevisiae deletion strains, locus YOR136W, strain idh2, hits give low values 0.98 | S. cerevisiae deletion strains, locus YOR144C, strain elg1, hits give low values 0.975 | S. cerevisiae deletion strains, locus YOR184W, strain ser1, hits give low values 0.92 | S. cerevisiae deletion strains, locus YOR265W, strain rbl2, hits give low values 0.973 | S. cerevisiae deletion strains, locus YOR270C, strain vph1, hits give low values 0.997 | S. cerevisiae deletion strains, locus YOR290C, strain snf2, hits give low values 0.957 | S. cerevisiae deletion strains, locus YOR316C, strain cot1, hits give low values 0.974 | S. cerevisiae deletion strains, locus YPL051W, strain arl3, hits give low values 0.985 | S. cerevisiae deletion strains, locus YPL078C, strain atp4, hits give low values 0.95 | S. cerevisiae deletion strains, locus YPL106C, strain sse1, hits give low values 0.928 | S. cerevisiae deletion strains, locus YPL240C, strain hsp82, hits give low values 0.977 | S. cerevisiae deletion strains, locus YPR119W, strain clb2, hits give low values 0.974 | S. cerevisiae deletion strains, locus YPR141C, strain kar3, hits give low values 0.976 | S. cerevisiae deletion strains, locus YPR163C, strain tif3, hits give low values 0.973 | S. cerevisiae deletion strains, locus YPR167C, strain met16, hits give low values 0.974 | S. cerevisiae deletion strains, strain wtn01, hits give low values 0.972 | S. cerevisiae strains, strain wild type, hits give low values 1.01
